Experimental data from PubChem BioAssay AID1159580 (chemical genetic matrix, 2015).
Out of some 5,500 compounds screened, about 2,000 (36%) were called active. Another 18% or so got no clear call; they are omitted. Some of the results follow. Unmarked numbers belong to inactive results. Cut-off read from the data, not from the text of the source: active = normalized growth mostly below about 0.91 (no sharp cut-off); inconclusive = no clear call, values can overlap the other calls; inactive = mostly above about 0.92.

Test: chemical genetic growth profiling, strain panel (AID 1159580);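 note: tested at 20 µM; growth read once vehicle control cultures reached saturation at 30 °C; 1 = growth at the plate median or of vehicle wells; lower values mean less growth of the strain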
Settings: S. cerevisiae deletion strains, growth OD

Question: Which normalized growth (locus YAL013W, strain DEP1, active compounds read low) does the source give for `COC(=O)[C@]1(C)CC[C@]2(C)CC[C@]3(C)C4=CC=C5C(=CC(=O)C(O)=C5C)[C@]4(C)CC[C@@]3(C)[C@@H]2C1` here?
Answer: The normalized growth was 0.592 (active).

Question: What about the normalized growth (locus YAL021C, strain ccr4, active compounds read low) of the same molecule?
Answer: Its normalized growth is 0.878 (active).

Question: And the normalized growth (locus YAL026C, strain drs2, active compounds read low)?
Answer: The normalized growth was 0.592 (active).

Question: What about the normalized growth (locus YAL030W, strain snc1, active compounds read low) of the same molecule?
Answer: The normalized growth was 0.823 (active).

Question: What about the normalized growth (locus YBL061C, strain skt5, active compounds read low) of the same molecule?
Answer: The normalized growth was 0.635 (active).

Question: What about the normalized growth (locus YBR009C, strain hhf1, active compounds read low) of the same molecule?
Answer: The normalized growth was 0.691 (active).

Question: What about the normalized growth (locus YBR021W, strain FUR4, active compounds read low) of the same molecule?
Answer: The normalized growth was 1.02.

Question: What about the normalized growth (locus YBR023C, strain chs3, active compounds read low) of the same molecule?
Answer: The normalized growth was 0.595 (active).

Question: What about the normalized growth (locus YBR171W, strain sec66, active compounds read low) of the same molecule?
Answer: The normalized growth was 0.949.

Question: And the normalized growth (locus YBR229C, strain ROT2, active compounds read low)?
Answer: Its normalized growth is 0.905 (active).

Question: What about the normalized growth (locus YBR231C, strain swc5, active compounds read low) of the same molecule?
Answer: Its normalized growth is 0.503 (active).

Question: And the normalized growth (locus YBR279W, strain paf1, active compounds read low)?
Answer: The normalized growth was 0.755 (active).

Question: And the normalized growth (locus YCL011C, strain gbp2, active compounds read low)?
Answer: The normalized growth was 0.723 (active).

Question: What about the normalized growth (locus YCL016C, strain dcc1, active compounds read low) of the same molecule?
Answer: The normalized growth was 0.827 (active).

Question: What about the normalized growth (locus YCL029C, strain bik1, active compounds read low) of the same molecule?
Answer: The normalized growth was 0.94.

Question: And the normalized growth (locus YCL069W, strain vba3, active compounds read low)?
Answer: The normalized growth was 0.775 (active).

Question: And the normalized growth (locus YCR088W, strain abp1, active compounds read low)?
Answer: Its normalized growth is 0.864 (active).

Question: And the normalized growth (locus YDL005C, strain med2, active compounds read low)?
Answer: Its normalized growth is 0.956.

Question: And the normalized growth (locus YDL035C, strain GPR1, active compounds read low)?
Answer: Its normalized growth is 0.703 (active).

Question: What about the normalized growth (locus YDL040C, strain nat1, active compounds read low) of the same molecule?
Answer: Its normalized growth is 0.996.

Question: And the normalized growth (locus YDL074C, strain BRE1, active compounds read low)?
Answer: The normalized growth was 0.622 (active).

Question: What about the normalized growth (locus YDL101C, strain DUN1, active compounds read low) of the same molecule?
Answer: The normalized growth was 0.648 (active).

Question: And the normalized growth (locus YDL134C, strain PPH21, active compounds read low)?
Answer: Its normalized growth is 0.755 (active).

Question: And the normalized growth (locus YDL185W, strain tfp1, active compounds read low)?
Answer: Its normalized growth is 0.91.

Question: And the normalized growth (locus YDL192W, strain arf1, active compounds read low)?
Answer: Its normalized growth is 0.889 (active).

Question: And the normalized growth (locus YDR001C, strain nth1, active compounds read low)?
Answer: Its normalized growth is 0.922 (active).

Question: What about the normalized growth (locus YDR069C, strain doa4, active compounds read low) of the same molecule?
Answer: The normalized growth was 0.514 (active).

Question: And the normalized growth (locus YDR101C, strain arx1, active compounds read low)?
Answer: The normalized growth was 0.935.

Question: And the normalized growth (locus YDR137W, strain rgp1, active compounds read low)?
Answer: Its normalized growth is 0.693 (active).

Question: And the normalized growth (locus YDR150W, strain NUM1, active compounds read low)?
Answer: Its normalized growth is 0.835 (active).

Question: And the normalized growth (locus YDR159W, strain sac3, active compounds read low)?
Answer: The normalized growth was 0.621 (active).

Question: And the normalized growth (locus YDR162C, strain NBP2, active compounds read low)?
Answer: Its normalized growth is 0.419 (active).

Question: And the normalized growth (locus YDR195W, strain ref2)?
Answer: The normalized growth was 1.24 [resistant] (active).

Question: What about the normalized growth (locus YDR297W, strain sur2, active compounds read low) of the same molecule?
Answer: Its normalized growth is 0.646 (active).

Question: And the normalized growth (locus YDR318W, strain mcm21, active compounds read low)?
Answer: The normalized growth was 0.852 (active).

Question: And the normalized growth (locus YDR334W, strain swr1, active compounds read low)?
Answer: The normalized growth was 0.553 (active).

Question: And the normalized growth (locus YDR335W, strain msn5, active compounds read low)?
Answer: Its normalized growth is 0.733 (active).

Question: And the normalized growth (locus YDR388W, active compounds read low)?
Answer: Its normalized growth is 0.96.

Question: And the normalized growth (locus YDR392W, strain spt3, active compounds read low)?
Answer: The normalized growth was 0.149 (active).

Question: And the normalized growth (locus YDR502C, strain sam2, active compounds read low)?
Answer: The normalized growth was 0.878 (active).

Question: And the normalized growth (locus YEL003W, strain gim4, active compounds read low)?
Answer: Its normalized growth is 0.841 (active).

Question: And the normalized growth (locus YEL037C, strain rad23, active compounds read low)?
Answer: The normalized growth was 0.814 (active).

Question: What about the normalized growth (locus YEL061C, strain CIN8 (second series), active compounds read low) of the same molecule?
Answer: The normalized growth was 0.784 (active).

Question: What about the normalized growth (locus YEL061C, strain CIN8, active compounds read low) of the same molecule?
Answer: Its normalized growth is 0.76 (active).

Question: And the normalized growth (locus YER015W, strain faa2, active compounds read low)?
Answer: Its normalized growth is 0.687 (active).

Question: And the normalized growth (locus YER016W, strain bim1, active compounds read low)?
Answer: Its normalized growth is 0.78 (active).

Question: What about the normalized growth (locus YER110C, active compounds read low) of the same molecule?
Answer: Its normalized growth is 0.986.

Question: And the normalized growth (locus YER111C, strain swi4, active compounds read low)?
Answer: Its normalized growth is 0.573 (active).

Question: What about the normalized growth (locus YER155C, strain BEM2 (second series), active compounds read low) of the same molecule?
Answer: Its normalized growth is 0.572 (active).

Question: What about the normalized growth (locus YER155C, strain BEM2, active compounds read low) of the same molecule?
Answer: The normalized growth was 0.846 (active).

Question: And the normalized growth (locus YER167W, strain BCK2, active compounds read low)?
Answer: The normalized growth was 0.837 (active).

Question: What about the normalized growth (locus YFR010W, strain ubp6, active compounds read low) of the same molecule?
Answer: Its normalized growth is 0.777 (active).

Question: And the normalized growth (locus YGL078C, strain dbp3, active compounds read low)?
Answer: Its normalized growth is 0.944.

Question: What about the normalized growth (locus YGL086W, strain mad1, active compounds read low) of the same molecule?
Answer: Its normalized growth is 0.921 (active).

Question: What about the normalized growth (locus YGL167C, strain pmr1, active compounds read low) of the same molecule?
Answer: The normalized growth was 0.881 (active).

Question: And the normalized growth (locus YGL173C, strain kem1, active compounds read low)?
Answer: Its normalized growth is 0.439 (active).

Question: And the normalized growth (locus YGL227W, strain vid30, active compounds read low)?
Answer: Its normalized growth is 0.879 (active).

Question: And the normalized growth (locus YGL240W, strain doc1, active compounds read low)?
Answer: Its normalized growth is 0.874 (active).

Question: And the normalized growth (locus YGL248W, strain PDE1, active compounds read low)?
Answer: The normalized growth was 0.675 (active).

Question: What about the normalized growth (locus YGL253W, strain hxk2, active compounds read low) of the same molecule?
Answer: Its normalized growth is 0.584 (active).

Question: What about the normalized growth (locus YGR135W, strain pre9, active compounds read low) of the same molecule?
Answer: Its normalized growth is 0.843 (active).

Question: What about the normalized growth (locus YGR252W, strain gcn5, active compounds read low) of the same molecule?
Answer: The normalized growth was 0.932.

Question: What about the normalized growth (locus YHR013C, strain ard1, active compounds read low) of the same molecule?
Answer: The normalized growth was 0.597 (active).

Question: And the normalized growth (locus YHR027C, strain rpn1, active compounds read low)?
Answer: Its normalized growth is 0.514 (active).

Question: And the normalized growth (locus YHR030C, strain SLT2, active compounds read low)?
Answer: The normalized growth was 0.736 (active).

Question: And the normalized growth (locus YHR079C, strain IRE1 (second series), active compounds read low)?
Answer: Its normalized growth is 0.977.

Question: And the normalized growth (locus YHR094C, strain hxt1, active compounds read low)?
Answer: Its normalized growth is 0.965.

Question: And the normalized growth (locus YHR129C, strain ARP1, active compounds read low)?
Answer: Its normalized growth is 0.693 (active).

Question: And the normalized growth (locus YHR142W, strain chs7, active compounds read low)?
Answer: The normalized growth was 0.488 (active).

Question: What about the normalized growth (locus YHR200W, strain rpn10, active compounds read low) of the same molecule?
Answer: Its normalized growth is 0.929.

Question: And the normalized growth (locus YIL066C, strain RNR3, active compounds read low)?
Answer: Its normalized growth is 0.523 (active).

Question: And the normalized growth (locus YIL073C, strain SPO22, active compounds read low)?
Answer: Its normalized growth is 0.531 (active).

Question: And the normalized growth (locus YIL125W, strain kgd1, active compounds read low)?
Answer: Its normalized growth is 0.892 (active).

Question: And the normalized growth (locus YIR030C, strain dcg1, active compounds read low)?
Answer: The normalized growth was 0.961.

Question: What about the normalized growth (locus YJL092W, strain hpr5, active compounds read low) of the same molecule?
Answer: The normalized growth was 0.836 (active).

Question: What about the normalized growth (locus YJL095W, strain BCK1 (second series), active compounds read low) of the same molecule?
Answer: Its normalized growth is 0.615 (active).

Question: And the normalized growth (locus YJL095W, strain BCK1, active compounds read low)?
Answer: Its normalized growth is 0.634 (active).

Question: What about the normalized growth (locus YJL115W, strain asf1, active compounds read low) of the same molecule?
Answer: The normalized growth was 0.884 (active).

Question: What about the normalized growth (locus YJL129C, strain trk1, active compounds read low) of the same molecule?
Answer: The normalized growth was 0.625 (active).

Question: What about the normalized growth (locus YJL134W, strain LCB3, active compounds read low) of the same molecule?
Answer: Its normalized growth is 0.921 (active).

Question: And the normalized growth (locus YJL154C, strain vps35, active compounds read low)?
Answer: The normalized growth was 0.907 (active).

Question: And the normalized growth (locus YJL164C, strain tpk1, active compounds read low)?
Answer: The normalized growth was 0.616 (active).

Question: What about the normalized growth (locus YJL166W, strain qcr8, active compounds read low) of the same molecule?
Answer: The normalized growth was 0.509 (active).

Question: What about the normalized growth (locus YJL168C, strain set2, active compounds read low) of the same molecule?
Answer: The normalized growth was 0.968.

Question: And the normalized growth (locus YJL187C, strain SWE1 (second series), active compounds read low)?
Answer: Its normalized growth is 0.455 (active).
